# Assay results from the supplement of paper PMC10849652.
# Of roughly 8,800 targets only a part is listed; those with a hit were picked by preference. About 0.5% of all pairs of compound and target were hits. Unmarked numbers belong to inactive results.
# How the values were obtained:
# Assay in all cases: log2 fold change, soluble protein after heating vs DMSO (PISA); higher = thermal stabilisation; K562 lysate, 10 uM; active = over 0.2 and 3.5 SD of the protein, either way, in both replicates (recomputed)
# [1] = compound: C#Cc1cccc(Nc2ncnc3cc(OCCOC)c(OCCOC)cc23)c1 [erlotinib]
# Procedure, shortened: (§1)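 Log-two fold change in thermal stability relative to solvent controls is reported from duplicates. For each sample, crude K562 extract from dounce-homogenised pellets in PBS pH 7.4 with 1 mM MgCl2, at 1 mg/mL protein, was treated with 10 μM compound for 30 min. Aliquots heated for 3 min across 48°C-58°C were pooled, brought to 0.5% NP-40 at 4°C and cleared at 21,000xg for 90 min. The supernatant was quantified by TMTpro 16plex LC-MS/MS with channel sums equalised.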
# [2] = compound: C/C(=N\NC(=O)C1=CC(=CC=C1)S(=O)(=O)N2CCOCC2)/C3=C(C=CC(=C3)Cl)O
# Procedure, shortened: as §1
# [3] = compound: C1=CC(=CC=C1C2=NC3=C(N2)C=C(C=C3)C(=O)N)OC4=CC=C(C=C4)Cl
# Procedure, shortened: as §1
# [4] = compound: C1=CC2=C(C=CC(=C2)/C=C\3/C(=O)NC(=NCC4=CC=CS4)S3)N=C1
# Procedure, shortened: as §1
# [5] = compound: C1=CC2=NC=CN=C2C=C1/C=C/3\C(=O)NC(=O)S3
# Procedure, shortened: as §1
# [6] = compound: C1=CC=C(C=C1)C2=NC(=C(N2)C3=CC=NC=C3)C4=CC(=C(C=C4)Cl)O
# Procedure, shortened: as §1
# [7] = compound: C1=CC=C2C(=C1)C3=NNC4=CC=CC(=C43)C2=O
# Procedure, shortened: as §1
# [8] = compound: C1CCN(C1)C(=O)NC2=CC=CC(=C2)NC3=NC=C(C(=N3)NCCC4=CN=CN4)Br
# Procedure, shortened: as §1
# [9] = compound: C1CN(CCC1(CC2=CC=C(C=C2)Cl)N)C3=NC=NC4=C3C=CN4
# Procedure, shortened: as §1
# [10] = compound: C1COCCN1CCN2C3=CC=CC=C3N=C2NC(=O)C4=CC(=CC=C4)[N+](=O)[O-] [IRAK-1-4 Inhibitor I]
# Procedure, shortened: as §1
# Chain of UniProt O43913 (O43913 whole entry, looked up): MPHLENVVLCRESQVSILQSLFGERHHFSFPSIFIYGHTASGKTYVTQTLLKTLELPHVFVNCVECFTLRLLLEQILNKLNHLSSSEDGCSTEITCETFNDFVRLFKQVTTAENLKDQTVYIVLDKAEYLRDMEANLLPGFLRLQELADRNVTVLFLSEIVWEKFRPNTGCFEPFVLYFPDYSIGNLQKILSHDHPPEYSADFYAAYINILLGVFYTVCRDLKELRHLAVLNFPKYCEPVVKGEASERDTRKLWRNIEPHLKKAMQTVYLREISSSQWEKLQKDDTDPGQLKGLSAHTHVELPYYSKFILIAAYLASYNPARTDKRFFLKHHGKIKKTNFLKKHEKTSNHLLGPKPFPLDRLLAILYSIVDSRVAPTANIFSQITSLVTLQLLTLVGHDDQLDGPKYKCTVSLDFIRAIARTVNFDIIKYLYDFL
# Chain of UniProt O00483 (O00483 whole entry, looked up): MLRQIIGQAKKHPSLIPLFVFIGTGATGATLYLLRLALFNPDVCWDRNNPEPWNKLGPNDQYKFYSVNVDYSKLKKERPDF
# Chain of UniProt Q5SRE5 (Q5SRE5 whole entry, looked up): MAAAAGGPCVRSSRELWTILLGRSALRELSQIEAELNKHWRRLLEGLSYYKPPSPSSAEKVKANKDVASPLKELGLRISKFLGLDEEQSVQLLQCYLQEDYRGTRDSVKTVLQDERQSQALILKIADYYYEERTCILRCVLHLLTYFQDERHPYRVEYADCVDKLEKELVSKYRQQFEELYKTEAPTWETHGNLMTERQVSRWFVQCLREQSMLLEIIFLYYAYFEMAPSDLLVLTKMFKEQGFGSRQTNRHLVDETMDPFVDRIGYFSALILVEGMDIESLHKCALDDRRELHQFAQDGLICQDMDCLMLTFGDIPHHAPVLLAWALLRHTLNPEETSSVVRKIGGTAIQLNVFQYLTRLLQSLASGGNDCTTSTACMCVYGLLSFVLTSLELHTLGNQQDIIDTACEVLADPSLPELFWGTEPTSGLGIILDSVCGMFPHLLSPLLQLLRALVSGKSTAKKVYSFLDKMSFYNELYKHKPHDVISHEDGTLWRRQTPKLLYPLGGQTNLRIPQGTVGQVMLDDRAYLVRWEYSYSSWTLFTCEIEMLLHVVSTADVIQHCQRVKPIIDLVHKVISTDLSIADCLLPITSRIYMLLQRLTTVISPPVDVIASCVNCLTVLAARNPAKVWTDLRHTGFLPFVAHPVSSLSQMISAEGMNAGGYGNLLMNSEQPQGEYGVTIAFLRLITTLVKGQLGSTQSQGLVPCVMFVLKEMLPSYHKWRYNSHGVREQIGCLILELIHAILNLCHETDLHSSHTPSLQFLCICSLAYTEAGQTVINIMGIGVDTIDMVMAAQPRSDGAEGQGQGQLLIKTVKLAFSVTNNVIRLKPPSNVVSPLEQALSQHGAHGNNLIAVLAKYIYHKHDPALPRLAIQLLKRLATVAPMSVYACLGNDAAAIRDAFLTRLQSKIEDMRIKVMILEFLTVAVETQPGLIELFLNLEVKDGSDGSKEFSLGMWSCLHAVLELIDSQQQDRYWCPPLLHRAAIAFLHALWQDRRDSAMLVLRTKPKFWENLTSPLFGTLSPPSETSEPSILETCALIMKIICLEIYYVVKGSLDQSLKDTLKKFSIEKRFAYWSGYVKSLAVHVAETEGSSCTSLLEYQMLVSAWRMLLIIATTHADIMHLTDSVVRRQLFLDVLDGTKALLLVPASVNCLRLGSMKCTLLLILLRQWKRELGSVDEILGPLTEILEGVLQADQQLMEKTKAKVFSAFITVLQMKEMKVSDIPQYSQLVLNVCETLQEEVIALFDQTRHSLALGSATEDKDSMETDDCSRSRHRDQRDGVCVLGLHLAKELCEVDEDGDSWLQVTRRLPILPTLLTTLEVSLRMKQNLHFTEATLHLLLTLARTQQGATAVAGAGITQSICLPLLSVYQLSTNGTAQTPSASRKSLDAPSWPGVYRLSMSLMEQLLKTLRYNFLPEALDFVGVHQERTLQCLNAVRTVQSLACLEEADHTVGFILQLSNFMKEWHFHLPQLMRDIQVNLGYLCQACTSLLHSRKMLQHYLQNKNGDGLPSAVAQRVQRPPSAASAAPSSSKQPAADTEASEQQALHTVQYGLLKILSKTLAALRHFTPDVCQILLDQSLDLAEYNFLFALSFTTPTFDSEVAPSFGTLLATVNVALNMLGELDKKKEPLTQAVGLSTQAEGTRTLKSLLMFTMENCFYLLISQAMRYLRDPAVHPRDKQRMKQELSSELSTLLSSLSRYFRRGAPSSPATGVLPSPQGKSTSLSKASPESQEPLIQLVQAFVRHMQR
# Chain of UniProt P15559 (P15559 whole entry, looked up): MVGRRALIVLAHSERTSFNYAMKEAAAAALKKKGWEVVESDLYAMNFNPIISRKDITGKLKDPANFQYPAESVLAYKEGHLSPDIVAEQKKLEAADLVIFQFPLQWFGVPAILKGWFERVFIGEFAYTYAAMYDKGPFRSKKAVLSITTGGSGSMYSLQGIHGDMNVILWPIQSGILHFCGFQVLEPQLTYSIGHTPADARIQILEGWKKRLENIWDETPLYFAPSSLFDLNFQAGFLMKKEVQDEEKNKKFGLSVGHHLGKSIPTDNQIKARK
# Chain of UniProt Q9NTK5 (Q9NTK5 whole entry, looked up): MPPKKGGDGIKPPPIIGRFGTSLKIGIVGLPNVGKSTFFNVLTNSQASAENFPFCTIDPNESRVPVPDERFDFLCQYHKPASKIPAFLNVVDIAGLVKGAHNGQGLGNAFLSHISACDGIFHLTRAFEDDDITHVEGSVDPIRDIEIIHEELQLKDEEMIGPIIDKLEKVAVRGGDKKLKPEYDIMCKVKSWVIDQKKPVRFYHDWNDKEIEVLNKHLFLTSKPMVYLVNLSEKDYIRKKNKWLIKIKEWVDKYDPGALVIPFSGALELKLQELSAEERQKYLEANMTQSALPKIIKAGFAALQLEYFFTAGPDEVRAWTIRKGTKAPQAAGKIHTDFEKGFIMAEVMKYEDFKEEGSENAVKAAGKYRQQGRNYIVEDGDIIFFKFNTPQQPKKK
# Chain of UniProt Q9H4L5 (Q9H4L5 whole entry, looked up): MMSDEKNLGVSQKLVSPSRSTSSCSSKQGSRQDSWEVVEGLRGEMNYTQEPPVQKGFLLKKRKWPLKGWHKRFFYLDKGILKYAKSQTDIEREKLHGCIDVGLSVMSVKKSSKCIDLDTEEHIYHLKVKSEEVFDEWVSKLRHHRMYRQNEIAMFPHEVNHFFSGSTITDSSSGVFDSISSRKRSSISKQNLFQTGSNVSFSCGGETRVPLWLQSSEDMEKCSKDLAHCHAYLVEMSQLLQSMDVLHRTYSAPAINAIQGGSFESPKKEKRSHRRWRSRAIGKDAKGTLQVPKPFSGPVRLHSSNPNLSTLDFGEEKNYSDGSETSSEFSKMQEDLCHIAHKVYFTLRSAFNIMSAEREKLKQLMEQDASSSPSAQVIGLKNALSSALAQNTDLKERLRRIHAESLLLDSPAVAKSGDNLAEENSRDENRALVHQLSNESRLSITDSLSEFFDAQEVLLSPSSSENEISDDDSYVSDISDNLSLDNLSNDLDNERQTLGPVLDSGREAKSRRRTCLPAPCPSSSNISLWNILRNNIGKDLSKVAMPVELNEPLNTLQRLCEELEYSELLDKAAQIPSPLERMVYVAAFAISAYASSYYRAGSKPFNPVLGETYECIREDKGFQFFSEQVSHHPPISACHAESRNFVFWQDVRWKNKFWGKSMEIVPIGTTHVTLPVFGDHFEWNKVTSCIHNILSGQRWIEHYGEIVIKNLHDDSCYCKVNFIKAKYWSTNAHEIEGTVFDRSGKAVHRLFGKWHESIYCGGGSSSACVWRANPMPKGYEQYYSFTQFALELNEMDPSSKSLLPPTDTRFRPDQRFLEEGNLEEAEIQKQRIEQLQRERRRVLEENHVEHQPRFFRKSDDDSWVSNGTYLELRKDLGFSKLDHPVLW
# Chain of UniProt O94776 (O94776 whole entry, looked up): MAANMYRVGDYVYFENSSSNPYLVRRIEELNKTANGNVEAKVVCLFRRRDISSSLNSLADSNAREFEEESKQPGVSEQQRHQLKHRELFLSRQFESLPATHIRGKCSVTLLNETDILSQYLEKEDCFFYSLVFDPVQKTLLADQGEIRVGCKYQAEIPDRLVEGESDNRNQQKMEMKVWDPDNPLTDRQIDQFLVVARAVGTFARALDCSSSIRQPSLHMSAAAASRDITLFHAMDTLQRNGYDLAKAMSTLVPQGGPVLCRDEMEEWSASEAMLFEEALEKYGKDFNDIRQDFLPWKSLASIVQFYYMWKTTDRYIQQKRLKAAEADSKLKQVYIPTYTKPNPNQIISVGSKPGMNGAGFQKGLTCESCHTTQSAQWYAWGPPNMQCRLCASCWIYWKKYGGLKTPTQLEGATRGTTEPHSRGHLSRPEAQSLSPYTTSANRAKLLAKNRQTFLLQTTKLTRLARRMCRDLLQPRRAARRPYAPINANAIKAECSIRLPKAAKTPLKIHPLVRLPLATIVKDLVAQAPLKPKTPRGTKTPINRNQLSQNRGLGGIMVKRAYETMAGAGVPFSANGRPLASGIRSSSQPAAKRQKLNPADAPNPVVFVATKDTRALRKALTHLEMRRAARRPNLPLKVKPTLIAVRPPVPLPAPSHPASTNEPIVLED
# Chain of UniProt Q9NPF4 (Q9NPF4 whole entry, looked up): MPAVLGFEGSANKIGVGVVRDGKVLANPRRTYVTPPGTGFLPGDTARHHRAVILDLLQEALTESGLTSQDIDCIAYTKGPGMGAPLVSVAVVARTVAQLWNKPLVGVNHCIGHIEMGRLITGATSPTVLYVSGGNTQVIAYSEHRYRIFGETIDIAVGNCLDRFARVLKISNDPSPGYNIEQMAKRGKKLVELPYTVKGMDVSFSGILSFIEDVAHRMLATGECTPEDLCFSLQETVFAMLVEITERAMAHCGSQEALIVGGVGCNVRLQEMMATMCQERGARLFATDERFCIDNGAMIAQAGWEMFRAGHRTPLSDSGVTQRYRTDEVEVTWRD
Target,log2 fold change [1],log2 fold change [2],log2 fold change [3],log2 fold change [4],log2 fold change [5],log2 fold change [6],log2 fold change [7],log2 fold change [8],log2 fold change [9],log2 fold change [10]
ORC5 (UniProt O43913),0.014,0.021,-0.017,0.003,0.045,0.029,-0.016,-0.085,-0.061,-0.068
NUP188 (UniProt Q5SRE5),0.066,0.011,-0.01,0.004,-0.007,-0.03,-0.034,0.027,-0.003,0.023
MTA2 (UniProt O94776),-0.025,-0.017,0.019,0.013,-0.012,-0.015,-0.023,-0.007,0.021,-0.005
PARD3 (UniProt Q8TEW0),0.1,-0.288,0.051,-0.146,-0.029,0.021,0.007,0.067,0.017,0.028
NBEAL2 (UniProt Q6ZNJ1),0.032,0.011,-0.031,0.038,0.017,-0.004,-0.032,-0.012,0.024,-0.01
MRPL58 (UniProt Q14197),0.025,-0.005,0.054,-0.003,0.01,-0.002,-0.025,-0.078,0.043,-0.012
NQO1 (UniProt P15559),-0.033,0.081,0.055,-0.08,-0.02,-0.022,-0.192,0.005,0.006,-0.017
MYO1D (UniProt O94832),0.01,-0.064,-0.022,0.004,0.006,0.01,-0.083,0.015,0.031,-0.027
NOC2L (UniProt Q9Y3T9),-0.036,-0.013,-0.018,-0.029,0.027,0.031,0.077,-0.009,-0.004,-0.046
ORC3 isoform 2 (UniProt Q9UBD5),-0.006,-0.048,-0.046,0.004,0.053,-0.011,-0.045,-0.015,-0.007,-0.008
MTA1 (UniProt Q13330),0.006,0,0.013,0.017,-0.036,0,-0.035,0.002,-0.008,0.015
OSBPL3 isoform 2 (UniProt Q9H4L5),0.292,0.206,0.038,0.079,-0.04,0.189,0.135,-0.001,-0.018,-0.183
NDUFA4 (UniProt O00483),0.038,0.092,-0.012,0.055,0.009,0.055,0.046,0.012,0.001,-0.01
OSGEP (UniProt Q9NPF4),0.012,-0.002,0.041,-0.148,-0.236 (active),0.008,-0.058,0.009,-0.028,-0.022
OLA1 (UniProt Q9NTK5),0.038,0.031,0.029,-0.02,0.02,0.007,-0.048,0.022,0.02,-0.02
